# From PubChem
# MITF inhib: MITF inhibition | inhibition, % (concentration not given with the values) | TRPM1 promoter luciferase, luminescence, 24 h | AID 2240 | 0.28% of 37,000 active; in the data active means inhibition above about 85%;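 further: human melanocyte line stably carrying TRPM1 promoter luciferase reporter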
# NOMO-1 viab: STK33 inhibitor candidate reducing NOMO-1 cell viability | 7.5% of 37,000 active | inhibition, % (concentration not given with the values) | NOMO-1 AML viability, CellTiter-Glo luminescence, 72 h; in the data active means inhibition above about 80%
# Shh pathway inh: Sonic Hedgehog pathway inhibition | inhibition, % (test concentration not listed) | Shh-LIGHT2 Gli-luciferase reporter, 30 h | 2.1% of 22,000 active;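 active means mean inhibition across valid replicates above about 65%, limit read from the data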;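 further: pathway switched on by Shh-conditioned medium diluted 1 in 25 in low serum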
# Numbers without * were called inactive; x = not tested or not shown. Sampled rows, rich in hits. Any-hit rate of the full collection: about 7.8%.
SMILES,MITF inhib,NOMO-1 viab,Shh pathway inh
C[C@@H]1CN([C@H](C)CO)C(=O)c2cc(NS(=O)(=O)c3cccs3)ccc2O[C@@H]1CN(C)Cc1ccc(Oc2ccccc2)cc1,12.8,105.9*,45.3
CC(=O)c1ccc(NC(=O)CSc2nnc(-c3cccs3)n2-c2ccccc2)cc1,-0.4,46.0,x
Cc1ccc(OCC(=O)Nc2nc(C)cc(C)n2)cc1,-23.5,2.4,x
COC(=O)C1=C2C(=O)c3c(O)cc(CO)cc3OC2C(O)C=C1 (stereo unspecified),19.0,107.8*,45.4
O=C(Nc1ccccc1C(F)(F)F)C1Sc2nnc(-c3ccccc3)n2NC1c1ccc(F)cc1 (stereo unspecified),25.2,48.0,19.8
CCN(CC(=O)Nc1ccc2c(c1)OCCO2)S(=O)(=O)c1ccc2ccccc2c1,-19.6,-23.5,x
COC(=O)c1c(-c2ccc(Br)cc2)csc1NC(=O)C1CCCCC1C(=O)O (stereo unspecified),-57.5,13.2,x
COc1ccc(OC)c(-n2c(=S)[nH]c3cc(C(=O)Nc4ccc(C)c(Cl)c4)ccc3c2=O)c1,0.4,-10.8,-29.9
Cc1cc(Br)ccc1NC(=O)CCCN1C(=O)c2ccccc2C1=O,-8.7,4.0,x
COc1ccc(S(=O)(=O)N(C)CC(=O)Nc2cc(Cl)c(Cl)cc2Cl)cc1Cl,5.3,28.0,x
COc1cccc(NC(=O)C(C)N(c2ccc(Cl)cc2)S(C)(=O)=O)c1 (stereo unspecified),16.0,11.2,x
COC(=O)COc1ccc2c(=O)c(Oc3cnn(-c4ccccc4)c3)c(C(F)(F)F)oc2c1C,-5.6,32.1,x
Cc1cc(Br)ccc1NC(=O)Cn1nc(C)c([N+](=O)[O-])c1C,1.5,6.7,x
CCC(=O)Nc1ccc(OCc2nc3ccccc3s2)cc1,38.2,-6.9,x
COc1cccc(NC(=O)CSC2CC(=O)N(c3cc(C)cc(C)c3)C2=O)c1 (stereo unspecified),-7.3,5.5,x
C[C@@H]1CN([C@H](C)CO)C(=O)c2cccc(NC(=O)Nc3ccc4c(c3)OCO4)c2O[C@H]1CN(C)Cc1ccccc1,18.2,97.3*,14.9
COc1ccccc1CC(=O)Nc1ccccc1C(=O)NC(C)(C)C,-5.2,17.0,x
N#Cc1c(C(F)(F)F)cc(-c2cccs2)nc1S/C=C/C(=O)c1ccccc1,5.0,115.9*,-26.4
C[C@@H]1CN([C@@H](C)CO)C(=O)Cc2cc(NC(=O)Nc3ccccc3)ccc2O[C@@H]1CN(C)Cc1ccccc1,1.1,22.6,-4.6
C[C@@H]1CN([C@H](C)CO)C(=O)c2cc(NC(=O)Nc3ccc(C(F)(F)F)cc3)ccc2O[C@H]1CN(C)Cc1ccc(Cl)c(Cl)c1,0.6,122.5*,x
CC(C)=CCCC1(C)C=Cc2c(c(C)cc3c2[nH]c2cc(O)ccc23)O1 (stereo unspecified),-12.8,107.9*,26.1
C[C@H](CO)N1C[C@H](C)[C@@H](CN(C)S(=O)(=O)c2ccc(Cl)cc2)Oc2c(NC(=O)c3ccncc3)cccc2C1=O,-14.5,16.1,-1.4
COc1ccc(S(=O)(=O)Nc2ccc3c(c2)C(=O)N([C@H](C)CO)C[C@H](C)[C@@H](CN(C)Cc2ccccc2)O3)cc1,2.7,14.6,21.6
C[C@@H]1CN([C@H](C)CO)C(=O)Cc2cc(NC(=O)Nc3ccc(F)cc3)ccc2O[C@H]1CN(C)Cc1ccc(-c2ccccc2)cc1,5.0,127.0*,0.4
